Assay results: ChEMBL document CHEMBL3988442, “University of Dundee, Small-Polar-MMV Screening Library” (2021)
For part of these data: Potency and affinity values are given separately.

Assays:
Set-up in all cases: scale not given: direction of the effect not stated beside the values
[1] = target: Protein translocase subunit SecA (Escherichia coli (strain K12)) (UniProt P10408); experiment: Assay to Identify E. coli SecA ATPase Inhibitors; format: functional; settings: 30 µM
[2] = target: T1, Ubiquitin-activating enzyme e1, putative (Leishmania donovani (strain BPK282A1)) (UniProt E9BSI1); experiment: Leishmania donovani Ubiquitin Activating Enzyme (LdE1); format: functional; settings: 30 µM
T1 sequence (whole entry): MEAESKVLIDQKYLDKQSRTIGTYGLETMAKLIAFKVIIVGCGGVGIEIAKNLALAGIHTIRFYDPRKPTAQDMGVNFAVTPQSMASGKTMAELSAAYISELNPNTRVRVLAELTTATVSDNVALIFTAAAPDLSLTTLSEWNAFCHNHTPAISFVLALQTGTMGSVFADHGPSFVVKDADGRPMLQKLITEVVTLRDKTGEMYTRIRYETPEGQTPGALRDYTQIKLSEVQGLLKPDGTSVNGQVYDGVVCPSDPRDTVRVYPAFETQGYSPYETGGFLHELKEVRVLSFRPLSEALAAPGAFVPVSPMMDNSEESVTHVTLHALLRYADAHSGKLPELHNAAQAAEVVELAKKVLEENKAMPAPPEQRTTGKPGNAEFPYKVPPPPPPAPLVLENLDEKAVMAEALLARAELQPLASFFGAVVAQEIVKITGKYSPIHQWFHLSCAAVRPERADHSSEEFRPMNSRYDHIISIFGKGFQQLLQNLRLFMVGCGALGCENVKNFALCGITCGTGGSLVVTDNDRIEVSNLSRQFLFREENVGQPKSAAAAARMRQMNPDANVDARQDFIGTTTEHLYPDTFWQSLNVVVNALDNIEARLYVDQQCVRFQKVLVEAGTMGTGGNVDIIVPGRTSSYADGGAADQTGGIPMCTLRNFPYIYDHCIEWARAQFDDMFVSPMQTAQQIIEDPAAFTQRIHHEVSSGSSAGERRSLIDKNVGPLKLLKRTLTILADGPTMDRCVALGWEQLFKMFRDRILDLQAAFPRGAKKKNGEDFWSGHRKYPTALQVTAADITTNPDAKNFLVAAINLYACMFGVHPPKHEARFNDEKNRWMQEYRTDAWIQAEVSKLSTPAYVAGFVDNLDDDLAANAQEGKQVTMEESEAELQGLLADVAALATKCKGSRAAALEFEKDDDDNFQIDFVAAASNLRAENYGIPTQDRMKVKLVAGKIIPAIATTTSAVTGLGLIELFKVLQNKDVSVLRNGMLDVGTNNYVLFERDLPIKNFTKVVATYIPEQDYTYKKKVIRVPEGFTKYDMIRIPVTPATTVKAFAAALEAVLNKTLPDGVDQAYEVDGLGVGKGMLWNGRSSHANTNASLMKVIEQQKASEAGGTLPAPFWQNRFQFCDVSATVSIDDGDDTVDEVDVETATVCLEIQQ

[3] = target: T2, Aspartate--tRNA(Asp/Asn) ligase (Mycobacterium tuberculosis (strain ATCC 25618 / H37Rv)) (UniProt P9WFW3); experiment: Assay for Asp RNA synthetase-1 from Mycobacterium tuberculosis; format: functional; settings: 30 µM; further: in the data most compounds retested in dose-response had high values
T2 sequence (whole entry): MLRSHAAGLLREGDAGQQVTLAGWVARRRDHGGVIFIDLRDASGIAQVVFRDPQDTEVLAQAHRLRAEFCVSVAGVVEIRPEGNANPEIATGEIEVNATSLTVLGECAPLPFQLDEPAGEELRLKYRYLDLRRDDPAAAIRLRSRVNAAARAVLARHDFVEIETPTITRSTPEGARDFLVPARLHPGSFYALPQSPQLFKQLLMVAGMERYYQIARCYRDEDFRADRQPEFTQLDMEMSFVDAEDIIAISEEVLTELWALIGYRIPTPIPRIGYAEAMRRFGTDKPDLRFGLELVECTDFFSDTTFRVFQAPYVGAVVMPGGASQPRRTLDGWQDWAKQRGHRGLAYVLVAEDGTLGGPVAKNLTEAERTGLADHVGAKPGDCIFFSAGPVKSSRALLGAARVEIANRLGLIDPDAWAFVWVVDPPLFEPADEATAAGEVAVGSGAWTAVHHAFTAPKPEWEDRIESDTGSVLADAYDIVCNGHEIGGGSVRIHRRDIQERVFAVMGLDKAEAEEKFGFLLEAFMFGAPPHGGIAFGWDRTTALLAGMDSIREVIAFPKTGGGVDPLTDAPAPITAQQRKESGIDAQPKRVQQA

[4] = target: AMP-activated protein kinase, AMPK (Homo sapiens) (UniProt P54646+O43741+P54619+Q9UGJ0+Q9Y478+Q13131+Q9UGI9); experiment: AMP-dependent Kinase enzyme assay. An in vitro enzyme assay that detects ADP turnover that is directly proportional to AMPK activity. This uses naive AMPK that is activated during the assay with MK-8722; format: functional; settings: 30 µM
[5] = target: Sialic acid-binding Ig-like lectin 9 (Homo sapiens) (UniProt Q9Y336); experiment: Hs-Siglec9 ALPHAscreen SOP 20170721; settings: 10 µM
Chain of Sialic acid-binding Ig-like lectin 9 (Homo sapiens) (Q9Y336 whole entry): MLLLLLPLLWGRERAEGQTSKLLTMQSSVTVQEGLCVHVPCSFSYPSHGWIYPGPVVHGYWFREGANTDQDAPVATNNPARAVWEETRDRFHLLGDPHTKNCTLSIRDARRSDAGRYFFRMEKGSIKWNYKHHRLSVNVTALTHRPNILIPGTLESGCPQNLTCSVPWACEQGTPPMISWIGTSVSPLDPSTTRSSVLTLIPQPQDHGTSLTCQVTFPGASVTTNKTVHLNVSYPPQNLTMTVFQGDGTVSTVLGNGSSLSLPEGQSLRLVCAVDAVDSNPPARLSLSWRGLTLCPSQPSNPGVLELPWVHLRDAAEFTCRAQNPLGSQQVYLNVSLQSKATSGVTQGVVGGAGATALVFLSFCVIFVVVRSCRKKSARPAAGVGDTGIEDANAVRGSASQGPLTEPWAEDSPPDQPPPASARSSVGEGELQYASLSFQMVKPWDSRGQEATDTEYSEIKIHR

Trypanosoma cruzi = experiment: Trypanosoma cruzi phosphomannomutase and mannose-1-phosphate guanylyltransferase assay; format: functional; settings: 10 µM
[6] = target: T3, Arginase-2, mitochondrial (Homo sapiens) (UniProt P78540); experiment: in vitro enzyme assay to detect the production of urea directly proportional to the activity of Arginase II; format: functional; settings: 33.3 µM; further: in the data most compounds retested in dose-response had high values
T3 sequence (whole entry): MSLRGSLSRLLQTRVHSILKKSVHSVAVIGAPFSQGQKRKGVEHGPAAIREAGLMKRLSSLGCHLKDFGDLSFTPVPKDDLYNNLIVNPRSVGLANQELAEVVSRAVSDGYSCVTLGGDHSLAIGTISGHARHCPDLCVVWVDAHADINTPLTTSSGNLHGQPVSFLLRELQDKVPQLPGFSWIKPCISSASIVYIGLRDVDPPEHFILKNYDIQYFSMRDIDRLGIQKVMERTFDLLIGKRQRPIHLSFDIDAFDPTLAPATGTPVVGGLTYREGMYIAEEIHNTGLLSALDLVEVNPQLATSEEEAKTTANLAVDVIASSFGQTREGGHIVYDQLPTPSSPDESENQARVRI

[7] = target: T4, Proteasome subunit beta (Trypanosoma cruzi) (UniProt O96673); experiment: Trypanosoma cruzi proteasome chymotrypsin-like activity (TcProtChymo) assay.; further: in the data most compounds retested in dose-response had high values; format: functional; settings: 9.37 µM
T4 sequence (whole entry): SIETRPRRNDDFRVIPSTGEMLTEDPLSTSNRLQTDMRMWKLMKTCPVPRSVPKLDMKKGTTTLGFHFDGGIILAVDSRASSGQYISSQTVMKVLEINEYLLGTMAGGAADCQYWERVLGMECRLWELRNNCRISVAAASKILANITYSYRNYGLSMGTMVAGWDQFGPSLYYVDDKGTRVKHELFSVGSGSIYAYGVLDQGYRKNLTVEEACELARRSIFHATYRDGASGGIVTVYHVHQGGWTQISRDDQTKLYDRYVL

Homo sapiens = organism: Homo sapiens; experiment: To identify inhibition of the IFN signalling (Jak-Stat) pathway via expression of an eGFP reporter gene under the control of an IFN-stimulated response element (ISRE) containing MxA promoter.; format: functional; settings: 30 µM
[8] = target: Shiga toxin 2 (Escherichia coli O157:H7) (UniProt P09385+P09386); experiment: E. coli 0.157:H7 Shiga Toxin SOP - stx2 screening assay; format: functional; settings: 30 µM
[9] = target: T5, Tyrosyl-tRNA synthetase, putative (Trypanosoma cruzi (strain CL Brener)) (UniProt Q4DSP6); experiment: Trypanosoma cruzi tyrosyl tRNA synthetase (TcYRS) _High Tyrosine SOP; format: functional; settings: 30 µM; further: in the data most compounds retested in dose-response had high values
T5 sequence (whole entry): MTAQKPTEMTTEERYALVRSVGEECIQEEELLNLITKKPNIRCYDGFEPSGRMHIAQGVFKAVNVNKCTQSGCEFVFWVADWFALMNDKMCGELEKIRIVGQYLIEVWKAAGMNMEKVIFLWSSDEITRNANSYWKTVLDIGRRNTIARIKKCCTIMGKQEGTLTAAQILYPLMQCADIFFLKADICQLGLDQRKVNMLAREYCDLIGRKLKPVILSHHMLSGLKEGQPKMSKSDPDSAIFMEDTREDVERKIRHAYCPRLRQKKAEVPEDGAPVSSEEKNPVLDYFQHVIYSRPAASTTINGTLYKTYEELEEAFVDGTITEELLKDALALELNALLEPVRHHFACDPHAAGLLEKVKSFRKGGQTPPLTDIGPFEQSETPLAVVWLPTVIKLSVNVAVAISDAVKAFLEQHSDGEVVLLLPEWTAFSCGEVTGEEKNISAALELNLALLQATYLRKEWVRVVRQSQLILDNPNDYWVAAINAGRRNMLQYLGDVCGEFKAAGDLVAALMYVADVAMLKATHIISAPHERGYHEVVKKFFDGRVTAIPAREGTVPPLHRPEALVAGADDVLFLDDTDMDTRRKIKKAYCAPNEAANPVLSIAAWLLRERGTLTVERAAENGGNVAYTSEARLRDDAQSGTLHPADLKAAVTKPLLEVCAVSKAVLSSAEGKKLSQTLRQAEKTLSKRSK

[10] = target: T5, Tyrosyl-tRNA synthetase, putative (Trypanosoma cruzi (strain CL Brener)); experiment: Trypanosoma cruzi tyrosyl tRNA synthetase (TcYRS) SOP; format: functional; settings: 30 µM
[11] = target: Chromo domain-containing protein 1 (Saccharomyces cerevisiae (strain ATCC 204508 / S288c) (Baker's yeast)) (UniProt P32657); experiment: ScCHD-1 Enzyme Inhibition Assay; format: functional; settings: 30 µM; further: in the data most compounds retested in dose-response had high values
Chain of Chromo domain-containing protein 1 (Saccharomyces cerevisiae (strain ATCC 204508 / S288c) (Baker's yeast)) (P32657 whole entry, the tested form may be a part): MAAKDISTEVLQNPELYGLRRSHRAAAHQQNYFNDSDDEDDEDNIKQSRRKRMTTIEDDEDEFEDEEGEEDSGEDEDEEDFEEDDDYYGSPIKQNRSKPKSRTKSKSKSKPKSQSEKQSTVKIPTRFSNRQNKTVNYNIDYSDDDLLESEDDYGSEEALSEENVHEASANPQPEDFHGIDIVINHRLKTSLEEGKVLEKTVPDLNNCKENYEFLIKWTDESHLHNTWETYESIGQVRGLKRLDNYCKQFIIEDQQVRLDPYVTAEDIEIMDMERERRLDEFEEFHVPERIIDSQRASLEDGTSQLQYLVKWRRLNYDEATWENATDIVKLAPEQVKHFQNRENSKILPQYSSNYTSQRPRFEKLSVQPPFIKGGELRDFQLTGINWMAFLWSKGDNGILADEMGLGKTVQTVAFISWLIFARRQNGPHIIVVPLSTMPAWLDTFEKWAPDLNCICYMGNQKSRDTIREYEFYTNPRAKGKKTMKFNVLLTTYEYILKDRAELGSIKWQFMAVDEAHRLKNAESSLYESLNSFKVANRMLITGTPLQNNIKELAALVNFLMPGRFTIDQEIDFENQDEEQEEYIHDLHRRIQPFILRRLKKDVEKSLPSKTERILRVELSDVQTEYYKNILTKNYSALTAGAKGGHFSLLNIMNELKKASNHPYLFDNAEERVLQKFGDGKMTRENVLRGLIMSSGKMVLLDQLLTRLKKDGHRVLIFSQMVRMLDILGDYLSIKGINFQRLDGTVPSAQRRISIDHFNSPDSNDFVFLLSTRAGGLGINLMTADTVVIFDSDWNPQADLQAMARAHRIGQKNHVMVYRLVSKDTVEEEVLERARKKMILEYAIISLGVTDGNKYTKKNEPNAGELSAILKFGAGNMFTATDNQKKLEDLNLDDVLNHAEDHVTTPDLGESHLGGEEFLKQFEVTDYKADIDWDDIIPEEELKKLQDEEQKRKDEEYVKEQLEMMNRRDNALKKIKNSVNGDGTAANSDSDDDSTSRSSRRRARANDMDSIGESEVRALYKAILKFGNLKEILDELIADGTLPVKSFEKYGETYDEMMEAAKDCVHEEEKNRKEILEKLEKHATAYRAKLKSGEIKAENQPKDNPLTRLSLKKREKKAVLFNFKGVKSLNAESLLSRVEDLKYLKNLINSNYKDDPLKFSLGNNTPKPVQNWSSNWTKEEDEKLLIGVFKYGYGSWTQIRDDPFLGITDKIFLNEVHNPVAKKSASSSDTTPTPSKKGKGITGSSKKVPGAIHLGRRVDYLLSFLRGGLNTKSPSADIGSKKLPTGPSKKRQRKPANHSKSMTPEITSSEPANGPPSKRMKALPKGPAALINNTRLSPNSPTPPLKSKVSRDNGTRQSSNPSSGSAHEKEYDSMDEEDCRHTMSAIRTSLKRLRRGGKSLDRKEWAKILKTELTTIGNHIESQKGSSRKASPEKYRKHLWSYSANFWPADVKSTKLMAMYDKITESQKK

Chain of Protein translocase subunit SecA (Escherichia coli (strain K12)) (P10408 whole entry): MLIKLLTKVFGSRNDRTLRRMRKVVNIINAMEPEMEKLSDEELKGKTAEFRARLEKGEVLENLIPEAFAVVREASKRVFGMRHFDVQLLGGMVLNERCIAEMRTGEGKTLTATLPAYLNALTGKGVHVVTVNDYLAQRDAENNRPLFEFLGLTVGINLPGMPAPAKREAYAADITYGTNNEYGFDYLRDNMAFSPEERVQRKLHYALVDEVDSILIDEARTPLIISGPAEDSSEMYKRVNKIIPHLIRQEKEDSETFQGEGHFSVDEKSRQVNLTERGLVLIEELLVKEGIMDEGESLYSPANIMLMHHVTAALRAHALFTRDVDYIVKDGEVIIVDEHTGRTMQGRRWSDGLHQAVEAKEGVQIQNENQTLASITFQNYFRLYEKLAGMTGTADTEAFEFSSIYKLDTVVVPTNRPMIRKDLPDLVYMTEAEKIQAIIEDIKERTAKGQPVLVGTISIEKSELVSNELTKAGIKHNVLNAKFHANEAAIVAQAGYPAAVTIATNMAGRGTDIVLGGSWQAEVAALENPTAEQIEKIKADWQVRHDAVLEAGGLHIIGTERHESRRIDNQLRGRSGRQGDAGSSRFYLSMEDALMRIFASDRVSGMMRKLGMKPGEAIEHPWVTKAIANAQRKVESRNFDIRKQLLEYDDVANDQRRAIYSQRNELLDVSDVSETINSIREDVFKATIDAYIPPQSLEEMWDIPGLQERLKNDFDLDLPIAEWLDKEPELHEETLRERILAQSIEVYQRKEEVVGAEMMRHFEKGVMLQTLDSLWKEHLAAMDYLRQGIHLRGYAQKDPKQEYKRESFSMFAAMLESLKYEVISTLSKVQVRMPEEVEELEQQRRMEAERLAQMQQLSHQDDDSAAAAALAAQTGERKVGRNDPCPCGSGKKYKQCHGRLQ

Compound	Percent Effect [1]	Percent Effect [2]	Percent Effect [3]	Percent Effect [4]	Percent Effect [5]	Percent Effect (Trypanosoma cruzi)	Percent Effect [6]	Percent Effect [7]	Percent Effect (Homo sapiens)	Percent Effect [8]	Percent Effect [9]	Percent Effect [10]	Percent Effect [11]
O=C1OCCC1N1CCN(C(=O)Cc2c[nH]c3ccccc23)CC1 (stereo not given)	-0.412%	18.9%	6.13%	-14.5%	-1.41%	3.49%	-9.62%	15.7%	9.19%	15.5%	12.3%	23.5%	-11.1%
O=C(COc1ccccc1)N1C[C@@H](O)[C@H](N2CCCC2)C1	0.635%	9.46%	-7.13%	3.56%	-3.46%	3.36%	-6.26%	10.8%	1.48%	-14.2%	-1.07%	3.9%	-22%
Cc1nc(NCC2CC2)nc2c1COCC21CCN(C)C1 (stereo not given)	-1.26%	18.7%	-1.49%	0.667%	-4.41%	2.17%	46.4%	19.1%	2.6%	2.88%	4.25%	16.7%	-6.2%
CO[C@H]1CCN(Cc2ccccn2)[C@@H]2CN(Cc3ccco3)C[C@H]12	-4.75%	9.33%	-1.34%	0.435%	4.87%	-3.34%	2.64%	17.7%	-12.9%	-18.4%	9.52%	15.4%	-1.8%
COCC(=O)NC(C)Cc1cccc(Br)c1 (stereo not given)	-8.66%	13.2%	-1.17%	-9.62%	6.28%	10.3%	-0.383%	9.19%	12.7%	-16.5%	7.35%	19.5%	-12.4%
CO[C@@H]1CC[C@H]2[C@H]1OCCN2CC1CCOCC1	-7.48%	13.5%	-1.82%	-2.63%	10.8%	3.91%	3.33%	8.88%	1.72%	9.96%	4.95%	13.4%	-4.03%
O=C(Cc1csc(-c2ccco2)n1)N1CCN(CCO)CC1	0.294%	1.27%	-0.16%	8.43%	2.75%	0.308%	8.39%	5.49%	11.1%	-23.6%	3.12%	5.06%	-4.16%
c1cc(CN2C[C@@H]3COC[C@]3(COCC3CC3)C2)ccn1	1.31%	14.7%	-0.406%	-2.54%	-3.01%	-4.13%	-1.58%	7.58%	-2.49%	-47.3%	2.12%	7.69%	-2.5%
Cc1noc(C)c1CN1CC[C@H]2C[C@@H](c3ccncn3)O[C@@H]2C1	-2.74%	8.11%	-3.25%	5.49%	1.24%	5.57%	-2.87%	14.2%	17.1%	5.98%	2.16%	17.9%	2.76%
O=C(N[C@H]1CN[C@H]2CCCO[C@H]21)c1cscn1	1.11%	21.9%	4.92%	-4.2%	5.27%	0%	-1.6%	18.6%	4.9%	-0.964%	7.29%	13.6%	-4.35%
O=C(c1ccc2c(c1)COC2)N1CCC(Nc2ccccc2)CC1	-4.95%	7.79%	-0.152%	5.07%	13.2%	5.06%	1.78%	-4.05%	25%	1.98%	6.8%	24.4%	-6.83%
O=C(c1cccnc1)N1C[C@@H]2CC[C@H](C1)N(Cc1ncc[nH]1)C2	-1.65%	16.4%	2.47%	9.09%	6.45%	5.88%	5.91%	11.4%	7.79%	-0.806%	7.53%	15%	-3.77%
CC(C)c1nc(N2CCN3CCCC3C2)c2cnn(C)c2n1 (stereo not given)	-0.588%	8.22%	4.74%	-0.789%	7.41%	1.98%	-6.79%	8.82%	-37.1%	-16.2%	8.33%	16.1%	-6.37%
O=C(Nc1cccnc1)[C@H]1COC[C@H]2CN(C3CCCC3)C[C@H]21	-5.23%	8.11%	5.33%	1.79%	1.44%	2.15%	3.33%	10.2%	-5.51%	-10.3%	4.95%	11%	-4.54%
c1cncc(CO[C@H]2CO[C@@]3(CCN(Cc4ccoc4)C3)C2)c1	-2.55%	-1.33%	-2.79%	7.6%	8.75%	-4.32%	-6.16%	12.6%	2.27%	-19.8%	2.12%	-2.56%	1.04%
